From PubChem BioAssay
“And” between values parts separate entries of the source, which are not always exact repeats. Equal entries are not always repeated. Records with an inconclusive call do not appear. More than one record can exist for a structure, and the calls need not agree. The source made the active and inactive calls. Unless noted, no cut-off is given here; in the data, nearly all actives have AC50 up to about 26 µM.

Experiments:
[1] = viability loss in pontine glioma line – cell-based, SU-DIPG-XXV, MIPE5.0, CellTiter-Glo, qHTS, dose response (AID 1347065); conditions: CellTiter-Glo ATP luminescence;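 note: cells exposed to compound for 48 hours before ATP readout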
[2] = JHH-DIPG-1 glioma cell viability, MIPE5.0 library, CellTiter-Glo luminescence, qHTS (AID 1347067); conditions: JHH-DIPG-1 glioma viability, CellTiter-Glo ATP luminescence;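 note: cells exposed to compound for 48 hours before readout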
[3] = growth inhibition of DIPG cells – cell-based, MIPE5.0 library, qHTS (AID 1347068; cut-off not given, nearly all actives have IC50 up to about 30 µM); conditions: SU-DIPG-XXV viability
[4] = viability loss with induced miR-34 in A549 – imaging, A549 dox-inducible miR-34, nuclei and caspase counts, primary screen (AID 1347080;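 active = compounds whose cell count with miR-34 switched on is under 0.7 times the count with it off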); conditions: A549 miR-34 inducible, Hoechst nuclei count, 48 h
[5] = MELAS cybrid and Rieske KO viability enhancers – cell-based, MELAS cybrids, Rieske KO mouse fibroblasts, CellTiter-Glo, primary screen (AID 1508586;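 active = mean z-score across replicates of 1.96 or higher in either the MELAS or the Rieske mutant cell line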;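 note: z relative to plate mean and SD of compound and empty wells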); conditions: low glucose
[6] = target: NAD(+) hydrolase SARM1 (Homo sapiens) (UniProt Q6SZW1); test: blocking NAD cleavage by SARM1 SAM-TIR – cell lysate, NAD-Glo luminescence (AID 1508614;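 active = compound whose remaining NAD level is above about 45 nM, limit read from the data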;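 note: higher remaining NAD means stronger inhibition of SARM1 NADase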); conditions: SAM-TIR HEK293T lysate NADase, at 1 µM, stronger effect = higher value
[7] = target: Mitogen-activated protein kinase 7 (Homo sapiens) (UniProt Q13164); test: Gal4-ERK5 driven luciferase induction – cell-based, HTS, primary screen (AID 1508626;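 active = luciferase signal above three times the same-plate solvent-only control wells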;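 note: luciferase driven by Gal4-ERK5 fusion binding five Gal4 sites before minimal TATA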); conditions: HeLa Gal4-ERK5 transactivation, 18 h, at 5 µM, stronger effect = higher value
[8] = galactose survival enhancers in mitochondrial complex I cybrids – cell-based, galactose medium, ATP luminescence, primary screen (AID 1645843;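 active = z-score of at least 1.8 in each of two replicates, scored against plate mean and spread of sample wells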;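 note: positive z means more ATP and so rescue of galactose-driven cybrid death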); conditions: complex I mutant cybrid cells, 72 h, stronger effect = higher value
[9] = blockers of cellular phospholipid synthesis – cell-based, LOPAC library, screen 4, primary screen (AID 1347384; call rule not given here); conditions: animal cells, phospholipid biosynthesis inhibition screen; at 10 µM
[10] = growth inhibition of DIPG cells – cell-based, MIPE4.0 library, CellTiter-Glo luminescence, qHTS (AID 1347066; cut-off not given, nearly all actives have AC50 up to about 30 µM;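 note: cells exposed to compound for 48 hours before readout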); conditions: SU-DIPG-VI viability, CellTiter-Glo ATP luminescence
[11] = stronger effect = lower value, cell number ratio, induced over uninduced
[12] = measured here: relative caspase fold change +Dox/-Dox
[13] = measured here: total cells with miR-34 induction, stronger effect = lower value
[14] = measured here: total cells without miR-34 induction
[15] = MELAS cybrid survival, CellTiter-Glo 48 h, stronger effect = higher value
[16] = Rieske KO mouse fibroblast survival, CellTiter-Glo 72 h

Chain of NAD(+) hydrolase SARM1 (Homo sapiens) (Q6SZW1 whole entry, looked up, the tested form may be a part): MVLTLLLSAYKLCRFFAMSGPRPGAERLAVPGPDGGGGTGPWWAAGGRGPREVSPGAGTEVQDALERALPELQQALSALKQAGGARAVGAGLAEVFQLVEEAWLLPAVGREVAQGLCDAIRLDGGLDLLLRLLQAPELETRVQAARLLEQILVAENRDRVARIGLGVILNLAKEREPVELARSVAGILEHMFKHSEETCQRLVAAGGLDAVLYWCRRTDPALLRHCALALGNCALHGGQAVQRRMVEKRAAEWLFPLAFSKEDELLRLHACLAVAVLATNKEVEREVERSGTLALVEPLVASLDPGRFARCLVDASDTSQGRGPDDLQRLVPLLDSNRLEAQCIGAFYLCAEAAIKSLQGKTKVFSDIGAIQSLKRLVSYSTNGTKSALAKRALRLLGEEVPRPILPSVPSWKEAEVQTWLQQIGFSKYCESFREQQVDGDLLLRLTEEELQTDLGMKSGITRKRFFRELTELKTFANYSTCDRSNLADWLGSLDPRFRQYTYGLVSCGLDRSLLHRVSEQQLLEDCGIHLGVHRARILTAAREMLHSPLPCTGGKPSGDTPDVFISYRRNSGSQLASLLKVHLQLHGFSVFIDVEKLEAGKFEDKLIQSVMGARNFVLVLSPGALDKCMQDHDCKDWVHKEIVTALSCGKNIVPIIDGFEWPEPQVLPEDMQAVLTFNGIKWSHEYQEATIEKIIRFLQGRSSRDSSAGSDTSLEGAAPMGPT
Chain of Mitogen-activated protein kinase 7 (Homo sapiens) (Q13164 whole entry, looked up, the tested form may be a part): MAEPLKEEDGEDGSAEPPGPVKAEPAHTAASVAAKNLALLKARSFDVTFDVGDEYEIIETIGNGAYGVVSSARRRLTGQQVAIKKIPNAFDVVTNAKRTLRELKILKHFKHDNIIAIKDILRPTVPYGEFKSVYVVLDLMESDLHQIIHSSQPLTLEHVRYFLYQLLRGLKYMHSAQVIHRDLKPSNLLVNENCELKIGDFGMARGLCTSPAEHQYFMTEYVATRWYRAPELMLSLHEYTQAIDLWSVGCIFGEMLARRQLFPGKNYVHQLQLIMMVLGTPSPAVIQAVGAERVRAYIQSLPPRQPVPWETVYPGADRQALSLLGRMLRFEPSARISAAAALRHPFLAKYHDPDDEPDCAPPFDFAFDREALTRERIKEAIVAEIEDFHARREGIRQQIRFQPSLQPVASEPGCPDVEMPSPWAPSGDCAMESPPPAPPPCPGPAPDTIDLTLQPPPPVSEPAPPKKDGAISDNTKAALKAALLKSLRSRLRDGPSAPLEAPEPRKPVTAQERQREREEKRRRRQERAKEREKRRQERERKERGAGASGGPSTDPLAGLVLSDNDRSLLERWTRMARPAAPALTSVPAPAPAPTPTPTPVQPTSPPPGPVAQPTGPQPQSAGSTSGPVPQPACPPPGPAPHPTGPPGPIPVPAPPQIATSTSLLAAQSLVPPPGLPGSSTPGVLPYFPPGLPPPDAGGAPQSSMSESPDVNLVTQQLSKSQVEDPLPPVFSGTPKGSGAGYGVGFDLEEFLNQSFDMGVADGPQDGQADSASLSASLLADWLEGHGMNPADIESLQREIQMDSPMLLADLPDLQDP

Structure (SMILES)	outcome [1]	outcome [2]	outcome [3]	fold change [4, 11]	fold change [4, 12]	cell count [4, 13]	cell count [4, 14]	z-score [5, 15]	z-score [5, 16]	remaining NAD [6]	luciferase signal [7]	z-score [8]	outcome [9]	AC50 [1]	outcome [10]
CCN1CCN(C(=O)N[C@@H](C(=O)N[C@@H]2C(=O)N3C(C(=O)O)=C(CSc4nnnn4C)CS[C@H]23)c2ccc(O)cc2)C(=O)C1=O	inactive	inactive	inactive	0.863 (inactive) and 0.844 (inactive)	1.41 and 1.35	7800 and 9270	9050 and 11000	-0.583 (inactive) and -0.0634 (inactive)	-0.0146 and -0.684	10 nM (inactive)	88 AU (inactive)	-0.045 (inactive)			
CCCN(CCC)C(=O)C(CCC(=O)O)NC(=O)c1ccccc1 (configuration not stated)	inactive	inactive	inactive	1.06 (inactive) and 0.936 (inactive) and 0.845 (inactive)	0.941 and 0.892 and 4.08	10500 and 8340 and 11300	9940 and 8900 and 13400	-1.04 (inactive)	-0.386	10 nM (inactive)	108 AU (inactive)	0.665 (inactive)	inactive		
CCN(CC)CCOc1ccc(/C(=C(\Cl)c2ccccc2)c2ccccc2)cc1			inactive	0.868 (inactive)	0.906	10700	12300							13.2 µM (active)	inactive
O=C(NCCO[N+](=O)[O-])c1cccnc1	inactive		inactive					-0.335 (inactive) and 0.466 (inactive) and -0.214 (inactive)	-0.979 and 0.348 and 0.117	10 nM (inactive)		0.795 (inactive) and 0.02 (inactive) and 0.605 (inactive)			inactive
COc1ccc(C(=O)CC(=O)c2ccc(C(C)(C)C)cc2)cc1	inactive	inactive	inactive	0.967 (inactive) and 0.867 (inactive)	0.938 and 3.78	7480 and 11300	7740 and 13000	-0.399 (inactive) and 2 (active)	0.325 and 0.254	10 nM (inactive)	44 AU (inactive)				
Oc1ccc(OCc2ccccc2)cc1	inactive	inactive		0.78 (inactive) and 0.903 (inactive)	1.95 and 0.958	2470 and 5720	3170 and 6340	-0.263 (inactive) and 1.74 (inactive)	0.599 and -0.357	10 nM (inactive)	64 AU (inactive)				inactive
CO[C@@H]1[C@@H](OC(N)=O)[C@@H](O)[C@H](Oc2ccc3c(O)c(NC(=O)c4ccc(O)c(CC=C(C)C)c4)c(=O)oc3c2C)OC1(C)C	inactive		inactive	0.761 (inactive)	1.98	10300	13600	0.0759 (inactive)	-1.01	10 nM (inactive)	44 AU (inactive)				inactive
